# In all, about 5,500 compounds went through this assay and about 2,000 (36%) were called active. Not shown: some 18% with an inconclusive outcome. Some of the results follow. Values without a mark were called inactive. No stated cut-off is given here; in the data, active means normalized growth mostly below about 0.91 (no sharp cut-off); inconclusive means no clear call, values can overlap the other calls; inactive means mostly above about 0.92.
# Assay: chemical genetic growth profiling, strain panel (AID 1159580);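 further: tested at 20 µM; growth read once vehicle control cultures reached saturation at 30 °C; 1 = growth at the plate median or of vehicle wells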
# Conditions: growth OD
compound,measurement,setting,value
C[C@@H]1CC[C@H]2[C@@H](C)C(O)O[C@@H]3O[C@@]4(C)CC[C@@H]1[C@]32OO4 (some centres not stated),normalized growth,"S. cerevisiae deletion strains, locus YJR075W, strain HOC1, stronger effect = lower value",0.166 (active)
same,normalized growth,"S. cerevisiae deletion strains, locus YKL009W, strain mrt4, stronger effect = lower value",0.649 (active)
same,normalized growth,"S. cerevisiae deletion strains, locus YKL068W, stronger effect = lower value",0.775 (active)
same,normalized growth,"S. cerevisiae deletion strains, locus YKL085W, strain MDH1 (second series), stronger effect = lower value",0.363 (active)
same,normalized growth,"S. cerevisiae deletion strains, locus YKL085W, strain MDH1, stronger effect = lower value",0.363 (active)
same,normalized growth,"S. cerevisiae deletion strains, locus YKL160W, strain elf1, stronger effect = lower value",0.336 (active)
same,normalized growth,"S. cerevisiae deletion strains, locus YKL190W, strain CNB1, stronger effect = lower value",0.231 (active)
same,normalized growth,"S. cerevisiae deletion strains, locus YKR001C, strain vps1, stronger effect = lower value",0.587 (active)
same,normalized growth,"S. cerevisiae deletion strains, locus YKR026C, strain gcn3, stronger effect = lower value",0.407 (active)
same,normalized growth,"S. cerevisiae deletion strains, locus YKR091W, strain srl3, stronger effect = lower value",0.329 (active)
same,normalized growth,"S. cerevisiae deletion strains, locus YLL001W, strain dnm1, stronger effect = lower value",0.233 (active)
same,normalized growth,"S. cerevisiae deletion strains, locus YLL026W, stronger effect = lower value",0.243 (active)
same,normalized growth,"S. cerevisiae deletion strains, locus YLL041C, strain sdh2, stronger effect = lower value",0.3 (active)
same,normalized growth,"S. cerevisiae deletion strains, locus YLR027C, strain aat2, stronger effect = lower value",0.261 (active)
same,normalized growth,"S. cerevisiae deletion strains, locus YLR039C, strain RIC1, stronger effect = lower value",0.33 (active)
same,normalized growth,"S. cerevisiae deletion strains, locus YLR058C, strain SHM2, stronger effect = lower value",0.403 (active)
same,normalized growth,"S. cerevisiae deletion strains, locus YLR102C, strain apc9, stronger effect = lower value",0.419 (active)
same,normalized growth,"S. cerevisiae deletion strains, locus YLR113W, strain HOG1, stronger effect = lower value",0.323 (active)
same,normalized growth,"S. cerevisiae deletion strains, locus YLR221C, strain rsa3, stronger effect = lower value",0.204 (active)
same,normalized growth,"S. cerevisiae deletion strains, locus YLR258W, strain gsy2, stronger effect = lower value",0.279 (active)
same,normalized growth,"S. cerevisiae deletion strains, locus YLR262C, strain YPT6 (second series), stronger effect = lower value",0.322 (active)
same,normalized growth,"S. cerevisiae deletion strains, locus YLR262C, strain YPT6, stronger effect = lower value",0.486 (active)
same,normalized growth,"S. cerevisiae deletion strains, locus YLR268W, strain sec22, stronger effect = lower value",0.248 (active)
same,normalized growth,"S. cerevisiae deletion strains, locus YLR320W, strain mms22, stronger effect = lower value",0.236 (active)
same,normalized growth,"S. cerevisiae deletion strains, locus YLR330W, strain CHS5, stronger effect = lower value",0.307 (active)
same,normalized growth,"S. cerevisiae deletion strains, locus YLR342W, strain FKS1 (second series), stronger effect = lower value",0.483 (active)
same,normalized growth,"S. cerevisiae deletion strains, locus YLR342W, strain FKS1, stronger effect = lower value",0.563 (active)
same,normalized growth,"S. cerevisiae deletion strains, locus YLR357W, strain rsc2, stronger effect = lower value",0.358 (active)
same,normalized growth,"S. cerevisiae deletion strains, locus YLR370C, strain arc18, stronger effect = lower value",0.384 (active)
same,normalized growth,"S. cerevisiae deletion strains, locus YLR371W, strain rom2, stronger effect = lower value",0.528 (active)
same,normalized growth,"S. cerevisiae deletion strains, locus YLR384C, strain iki3, stronger effect = lower value",0.771 (active)
same,normalized growth,"S. cerevisiae deletion strains, locus YLR418C, strain cdc73, stronger effect = lower value",0.254 (active)
same,normalized growth,"S. cerevisiae deletion strains, locus YML016C, strain PPZ1, stronger effect = lower value",0.214 (active)
same,normalized growth,"S. cerevisiae deletion strains, locus YML032C, strain rad52, stronger effect = lower value",0.367 (active)
same,normalized growth,"S. cerevisiae deletion strains, locus YML120C, strain ndi1, stronger effect = lower value",0.29 (active)
same,normalized growth,"S. cerevisiae deletion strains, locus YML124C, strain tub3, stronger effect = lower value",0.421 (active)
same,normalized growth,"S. cerevisiae deletion strains, locus YMR058W, strain fet3, stronger effect = lower value",0.361 (active)
same,normalized growth,"S. cerevisiae deletion strains, locus YMR078C, strain ctf18, stronger effect = lower value",0.401 (active)
same,normalized growth,"S. cerevisiae deletion strains, locus YMR125W, strain sto1, stronger effect = lower value",0.462 (active)
same,normalized growth,"S. cerevisiae deletion strains, locus YMR129W, stronger effect = lower value",0.266 (active)
same,normalized growth,"S. cerevisiae deletion strains, locus YMR205C, strain PFK2, stronger effect = lower value",0.366 (active)
same,normalized growth,"S. cerevisiae deletion strains, locus YMR223W, strain ubp8, stronger effect = lower value",0.31 (active)
same,normalized growth,"S. cerevisiae deletion strains, locus YMR231W, strain pep5, stronger effect = lower value",0.84 (active)
same,normalized growth,"S. cerevisiae deletion strains, locus YMR263W, strain SAP30, stronger effect = lower value",0.47 (active)
same,normalized growth,"S. cerevisiae deletion strains, locus YMR307W, strain GAS1, stronger effect = lower value",0.661
same,normalized growth,"S. cerevisiae deletion strains, locus YNL067W, strain RPL9B, stronger effect = lower value",0.288 (active)
same,normalized growth,"S. cerevisiae deletion strains, locus YNL071W, strain lat1, stronger effect = lower value",0.167 (active)
same,normalized growth,"S. cerevisiae deletion strains, locus YNL128W, strain TEP1, stronger effect = lower value",0.167 (active)
same,normalized growth,"S. cerevisiae deletion strains, locus YNL153C, strain GIM3, stronger effect = lower value",0.285 (active)
same,normalized growth,"S. cerevisiae deletion strains, locus YNL183C, strain NPR1, stronger effect = lower value",0.266 (active)
same,normalized growth,"S. cerevisiae deletion strains, locus YNL209W, strain ssb2, stronger effect = lower value",0.195 (active)
same,normalized growth,"S. cerevisiae deletion strains, locus YNL233W, strain BNI4, stronger effect = lower value",0.292 (active)
same,normalized growth,"S. cerevisiae deletion strains, locus YNL248C, strain rpa49, stronger effect = lower value",0.384 (active)
same,normalized growth,"S. cerevisiae deletion strains, locus YNL250W, strain rad50, stronger effect = lower value",0.508 (active)
same,normalized growth,"S. cerevisiae deletion strains, locus YNL271C, strain bni1, stronger effect = lower value",0.505 (active)
same,normalized growth,"S. cerevisiae deletion strains, locus YNL298W, strain CLA4, stronger effect = lower value",0.298 (active)
same,normalized growth,"S. cerevisiae deletion strains, locus YNL307C, strain MCK1, stronger effect = lower value",0.125 (active)
same,normalized growth,"S. cerevisiae deletion strains, locus YNL322C, strain KRE1 (second series), stronger effect = lower value",0.493 (active)
same,normalized growth,"S. cerevisiae deletion strains, locus YNL322C, strain KRE1, stronger effect = lower value",0.349 (active)
same,normalized growth,"S. cerevisiae deletion strains, locus YNR049C, strain mso1, stronger effect = lower value",0.412 (active)
same,normalized growth,"S. cerevisiae deletion strains, locus YNR052C, strain pop2, stronger effect = lower value",0.788 (active)
same,normalized growth,"S. cerevisiae deletion strains, locus YOL006C, strain TOP1, stronger effect = lower value",0.16 (active)
same,normalized growth,"S. cerevisiae deletion strains, locus YOL012C, strain htz1",0.255
same,normalized growth,"S. cerevisiae deletion strains, locus YOL147C, strain pex11, stronger effect = lower value",0.256 (active)
same,normalized growth,"S. cerevisiae deletion strains, locus YOR001W, strain rrp6, stronger effect = lower value",0.287 (active)
same,normalized growth,"S. cerevisiae deletion strains, locus YOR061W, strain CKA2, stronger effect = lower value",0.475 (active)
same,normalized growth,"S. cerevisiae deletion strains, locus YOR069W, strain VPS5, stronger effect = lower value",0.564 (active)
same,normalized growth,"S. cerevisiae deletion strains, locus YOR070C, strain gyp1, stronger effect = lower value",0.277 (active)
same,normalized growth,"S. cerevisiae deletion strains, locus YOR080W, strain dia2, stronger effect = lower value",0.431 (active)
same,normalized growth,"S. cerevisiae deletion strains, locus YOR083W, strain WHI5, stronger effect = lower value",0.3 (active)
same,normalized growth,"S. cerevisiae deletion strains, locus YOR106W, strain vam3, stronger effect = lower value",0.288 (active)
same,normalized growth,"S. cerevisiae deletion strains, locus YOR136W, strain idh2, stronger effect = lower value",0.321 (active)
same,normalized growth,"S. cerevisiae deletion strains, locus YOR144C, strain elg1, stronger effect = lower value",0.449 (active)
same,normalized growth,"S. cerevisiae deletion strains, locus YOR184W, strain ser1, stronger effect = lower value",0.131 (active)
same,normalized growth,"S. cerevisiae deletion strains, locus YOR231W, strain MKK1, stronger effect = lower value",0.37 (active)
same,normalized growth,"S. cerevisiae deletion strains, locus YOR265W, strain rbl2, stronger effect = lower value",0.327 (active)
same,normalized growth,"S. cerevisiae deletion strains, locus YOR270C, strain vph1, stronger effect = lower value",0.187 (active)
same,normalized growth,"S. cerevisiae deletion strains, locus YOR290C, strain snf2, stronger effect = lower value",0.302 (active)
same,normalized growth,"S. cerevisiae deletion strains, locus YOR316C, strain cot1, stronger effect = lower value",0.433 (active)
same,normalized growth,"S. cerevisiae deletion strains, locus YPL051W, strain arl3, stronger effect = lower value",0.374 (active)
same,normalized growth,"S. cerevisiae deletion strains, locus YPL055C, strain LGE1, stronger effect = lower value",0.331 (active)
same,normalized growth,"S. cerevisiae deletion strains, locus YPL078C, strain atp4, stronger effect = lower value",0.248 (active)
same,normalized growth,"S. cerevisiae deletion strains, locus YPL106C, strain sse1, stronger effect = lower value",0.263 (active)
same,normalized growth,"S. cerevisiae deletion strains, locus YPL240C, strain hsp82, stronger effect = lower value",0.313 (active)
same,normalized growth,"S. cerevisiae deletion strains, locus YPL241C, strain CIN2, stronger effect = lower value",0.323 (active)
same,normalized growth,"S. cerevisiae deletion strains, locus YPL256C, strain CLN2, stronger effect = lower value",0.419 (active)
same,normalized growth,"S. cerevisiae deletion strains, locus YPR119W, strain clb2, stronger effect = lower value",0.424 (active)
same,normalized growth,"S. cerevisiae deletion strains, locus YPR141C, strain kar3, stronger effect = lower value",0.494 (active)
same,normalized growth,"S. cerevisiae deletion strains, locus YPR163C, strain tif3, stronger effect = lower value",0.314 (active)
same,normalized growth,"S. cerevisiae deletion strains, locus YPR167C, strain met16, stronger effect = lower value",0.386 (active)
same,normalized growth,"S. cerevisiae deletion strains, strain wtn01, stronger effect = lower value",0.249 (active)
same,normalized growth,"S. cerevisiae strains, strain wild type, stronger effect = lower value",0.27 (active)

# — PubChem BioAssay AID1159580 (chemical genetic matrix, 2015)
